This is an account of results in PubChem BioAssay AID2685 (National Center for Advancing Translational Sciences (NCATS), 2010).

Hit rate of the full screen: of about 320,000 compounds, about 2,100 (0.66%) were called active. Not shown: some 53% with an inconclusive outcome. The call rests on the fitted dose curve; in most records, active means well fitted inhibition curve with a large enough effect in the signal ratio, with a control signal flat (not every such curve was filed as active); inconclusive means small, poorly fitted or top-dose-only effect, or effect the other way, or a change in a side signal; inactive means flat fitted curve, though single readings scatter; the % refers to the signal ratio. The full list was thinned out, with actives kept by preference.
Potency means the concentration at half of the fitted maximal effect.

The nature of the assay: qHTS Assay for Lipid Storage Modulators in Drosophila S3 Cells.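 On cell number change: cells counted by Cell Tracker Red CMTPX staining in the red channel.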 On lipid storage change, negative = inhibition: on the % scale 0 is the no-effect control and ±100 the full control effect. To be noted: BODIPY lipid droplet fluorescence, 18-24 h, cells fed with added oleic acid; cell number change: measured here: cell count max response; series mostly up to 46.1 µM; lipid storage change, negative = inhibition: at the top concentration. The procedure, abridged:
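Drosophila S3 cells loaded with oleic acid (400 uM, as added) and compounds at several concentrations; lipid droplets imaged by 488-nm laser-scanning cytometry, 500–530 nm intensity and object ratio to cell channel. Percent activity normalized to 20 uM Triacsin C.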
(In qHTS, concentration-response curves come from the screen itself.)
Turning to `NC(=O)C1CCN(CC(=O)Nc2ccccn2)CC1`, the compound was called inactive.

Take `COCC(=O)NCCSc1c(C)[nH]c2ccccc12`: the call was inactive.

In the case of `CCC(=O)N1CCN(c2ccc(NC(=O)c3ccc4c(c3)OCCO4)cc2)CC1`, the “lipid storage change, negative = inhibition” value was 1.66% (inactive) and the cell number change amounted to 25.3%.

Regarding `CC(C)c1ccc(/C=N/NC(=O)C2CCCC2)cc1`, the Potency was 3.26 µM (active) and the cell number change was -28.7%.

For `O=C(CSc1nnc(-c2ccccc2)o1)NC1CC1`, the “lipid storage change, negative = inhibition” value is 2.05% (inactive) and the cell number change is -4.73%.

For `Cn1c(N)c(C(=O)COC(=O)COc2ccccc2C#N)c(=O)n(C)c1=O`, the result was inactive.

Turning to `CC1=C(C)CC(C(=O)NCC(=O)c2ccccc2)C(C(=O)O)C1` (stereo unspecified), the compound was called inactive.

For `Cc1ccccc1NC(=O)c1c(C)cc(=O)oc1C`, the “lipid storage change, negative = inhibition” value is -2.94% (inactive).

Consider `COc1ccc(Cl)cc1NC(=O)CN1CCN(Cc2ccccc2)CC1`, for which the “lipid storage change, negative = inhibition” value was -7.01% (inactive) and the cell number change was 1.46%.

For the compound `C=CCNC(=O)c1ccc(Sc2ccc(C)cc2)c([N+](=O)[O-])c1`, the “lipid storage change, negative = inhibition” value is -20% (inactive) and the cell number change is -8.5%.

Consider `COc1cccc(C(=O)Nc2cccc(NC(C)=O)c2)c1`, for which the “lipid storage change, negative = inhibition” value is 13.3% (inactive) and the cell number change was -21%.

Turning to `CC(=O)N1CCCc2cc(S(=O)(=O)NC(C(=O)NC3CCCCC3)C(C)C)ccc21` (stereo unspecified), the “lipid storage change, negative = inhibition” value was -0.23% (inactive) and the cell number change worked out at 13.4%.

Turning to `Cc1ccc(/C=N/NC(=O)c2csc3c2CCCC3)cc1`, the Potency was 16.4 µM (active) and the cell number change is -23.6%.

For `CCCN1CCN(CCCNC(=O)c2ccc3nc(N4CCC(C)CC4)sc3c2)CC1`, the result was inactive and the cell number change worked out at -11.1%.

For `O=S(=O)(NC1CCCC1)c1ccc(S(=O)(=O)NC2CCCC2)cc1`, the “lipid storage change, negative = inhibition” value was 11.9% (inactive) and the cell number change came out at 5.07%.

On to `COC(=O)[C@@H]1C2CCC(C(=O)Nc3ccccc3)(CC2)[C@@H]1C(=O)OC`, for which the compound was classed as inactive.

As for `CCN(CC)c1ccc(/C=C(\C#N)C(N)=S)cc1`, the “lipid storage change, negative = inhibition” value was -22% (inactive) and the cell number change was -2.75%.

For `O=C1C(=O)c2ccccc2C(O)=C1C1CCC(c2ccc(Cl)cc2)CC1` (stereo unspecified), the Potency was 4.11 µM (active) and the cell number change stood at -0.693%.

With `Nc1nc(/C=C/c2cccnc2)nc(-c2ccccc2O)n1`, the “lipid storage change, negative = inhibition” value is -12.8% (inactive) and the cell number change worked out at -9.25%.

As to `CC(=O)Nc1ccc(S(=O)(=O)NNC(=O)C(=O)NNc2ccccn2)cc1`, the “lipid storage change, negative = inhibition” value was -15.1% (inactive) and the cell number change was -5.03%.

As for `O=S(=O)(NNC(=S)Nc1ccc(S(=O)(=O)Nc2ncccn2)cc1)c1ccc(Br)cc1`, the compound was called inactive and the cell number change turned out to be 4.32%.

Take `COCC1CCN(C(=O)c2ccc(OC)c(OC3CCN(C(C)C)CC3)c2)CC1`: the compound was classed as inactive and the cell number change is 13.3%.

Regarding `Cc1cc(=O)n2nc(N3CCCC(C(=O)NCc4cccc(Br)c4)C3)sc2n1` (stereo unspecified), the compound was called inactive.

As for `CC(C)CNC(=O)CC1Nc2ccccc2NC1=O` (stereo unspecified), the Potency was 10.3 µM (active) and the cell number change is -19.4%.

`COCCCNC(=O)Cc1c(C)c2cc3c(cc2oc1=O)OC(C)(C)CC3`: the “lipid storage change, negative = inhibition” value was -14.7% (inactive) and the cell number change is -2.78%.

Consider `Fc1ccc(-c2cc(C(F)(F)F)nc(NCc3cccs3)n2)cc1`, for which the “lipid storage change, negative = inhibition” value is 11.1% (inactive) and the cell number change was 10.1%.

In the case of `CCN(CC)c1ccc(C2NC(=O)NC(C)=C2C(=O)Nc2ccccc2)cc1` (stereo unspecified), the Potency was 1.64 µM (active) and the cell number change stood at -25.6%.

As to `Cc1ccc(S(=O)(=O)N2CCN(S(=O)(=O)N3CCC(C)CC3)CC2)c(C)c1`, the outcome was inactive and the cell number change came out at 12.8%.

Consider `S=c1nc(C2CC2)n(-c2ccccc2)[nH]1`, for which the “lipid storage change, negative = inhibition” value was -13.7% (inactive) and the cell number change was 6.79%.

For the compound `COc1ccc(CC(=O)Nc2cccc(S(=O)(=O)N3CCCCCC3)c2)cc1OC`, the Potency is 20.6 µM (active) and the cell number change was determined as -6.09%.

`Oc1[nH]c2ccccc2c1N=Nc1c(F)c(F)c(Cl)c(F)c1F`: the “lipid storage change, negative = inhibition” value is -1.55% (inactive) and the cell number change was -0.455%.

In the case of `O=C(Nc1ccc(Cl)c([N+](=O)[O-])c1)c1ccc2c(c1)OCCO2`, the “lipid storage change, negative = inhibition” value is 2% (inactive) and the cell number change was 0.135%.

`COc1ccc(NS(=O)(=O)c2ccc3oc(=O)ccc3c2)cc1`: the “lipid storage change, negative = inhibition” value is -5.71% (inactive) and the cell number change is -11.6%.

On to `C/C(=N\NC(=O)c1nnn(-c2nonc2N)c1CSc1ccccc1)c1ccco1`, for which the call was inactive.

Take `O=C(/C=C/N1CCN(Cc2ccccc2)CC1)C(F)(F)F`: the cell number change was 4.65% and the lipid storage change, negative = inhibition is -0.119% [at 9.22 µM] (inactive).

For `Cc1noc(C)c1COc1ccc(C(=O)NCCc2ccc(S(N)(=O)=O)cc2)cc1`, the “lipid storage change, negative = inhibition” value was 23% (inactive) and the cell number change was 9.63%.

On to `Cc1cc(C)n(CC(=O)NC2CCCc3c2cnn3-c2ccc(C)c(C)c2)n1` (stereo unspecified), for which the Potency is 16.4 µM (active) and the cell number change was -23%.

Take `O=[N+]([O-])c1ccc(/C=N/Nc2nc(N3CCCCC3)nc(N3CCCCC3)n2)cc1`: the “lipid storage change, negative = inhibition” value was 11.3% (inactive) and the cell number change is -0.784%.

`CC(C)c1ccc(S(=O)(=O)N2CCN(C(=O)C3CC3C)CC2)cc1` (stereo unspecified): the cell number change worked out at 13.5% and the lipid storage change, negative = inhibition is 9.88% [at 0.0737 µM] (inactive).

Turning to `Cc1cc(C)cc(OCCCCCNCCO)c1`, the “lipid storage change, negative = inhibition” value was -0.724% (inactive) and the cell number change was determined as -17.6%.

For `CCn1c(SCC(=O)NC2CCCC2)nnc1-c1c[nH]c2ccccc12`, the “lipid storage change, negative = inhibition” value is 28.1% (inactive) and the cell number change is 30%.

Regarding `COc1cc(NC(=O)C2CC(c3c(F)cccc3Cl)=NO2)cc(OC)c1OC` (stereo unspecified), the Potency was 11.6 µM (active) and the cell number change is -15.1%.

Turning to `O=C(CCN1CCc2ccccc2C1)Nc1ccc(F)c(F)c1`, the “lipid storage change, negative = inhibition” value is 14.2% (inactive).

Regarding `CCOC(=O)C1CCN(C(=O)CCc2c(C)nc3c(-c4ccc(F)cc4)c(C)nn3c2C)CC1`, the “lipid storage change, negative = inhibition” value is 6.7% (inactive) and the cell number change stood at 9.15%.

As for `COc1cc(C(=O)O)cc(OC)c1OCc1cc(C(=O)O)oc1C`, the “lipid storage change, negative = inhibition” value was -16.4% (inactive) and the cell number change is -10.9%.
